Measured values taken from the supplement of paper PMC8975748.
Where a name gives a salt, the structure may show the parent alone.

tested on: Saccharomyces cerevisiae BY4741 SeMeCo community; experiment: z-score of subpopulation abundance vs DMSO median, subpopulation auxotrophic for HUM; higher = larger share of this subpopulation than in DMSO controls; settings: 10 µM; 24 h; SM minimal medium; subpopulation (auxotrophy): HUM
Procedure: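 Fluorescent four-plasmid SeMeCo (self-establishing metabolically cooperating S. cerevisiae BY4741 community; plasmids pH-mRuby2, pL-mWasabi, pU-eCFP, pM-TagRFP657) was grown 24 h in minimal SM medium with each Selleck FDA-approved drug at 10 µM in 384-well plates. Cells were fixed and imaged by high-content confocal microscopy. For each auxotrophic subpopulation (and the prototroph), a z-score gives the deviation from the DMSO vehicle-control population median.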

Structure (SMILES)	z-score of subpopulation abundance
CC(C)[C@H](N)C(=O)OCC(CO)OCn1cnc2c(=O)[nH]c(N)nc21 (stereo not given in full) [Valganciclovir HCl]	-0.56
Cc1onc(-c2ccccc2Cl)c1C(=O)N[C@@H]1C(=O)N2[C@@H]1SC(C)(C)[C@@H]2C(=O)O [Cloxacillin Sodium]	2.07
COc1ccc2c3c1O[C@H]1C[C@@H](O)C=C[C@@]31CCN(C)C2 [Galanthamine]	1.27
C#CCN(C)Cc1ccccc1 [Pargyline hydrochloride]	0
C[C@@H](O)[C@H]1C(=O)N2C(C(=O)O)=C(SCCNC=N)C[C@H]12 [Imipenem]	0.59
COc1ccc2cc([C@H](C)C(=O)O)ccc2c1 [Naproxen Sodium]	-2.32
CSCC1CN(/N=C/c2ccc([N+](=O)[O-])o2)C(=O)O1 (stereo not given) [Nifuratel]	-2.83
CC(=O)OCC(CCn1cnc2cnc(N)nc21)COC(C)=O [Famciclovir]	-0.82
CCCN[C@H]1CCc2nc(N)sc2C1 [Pramipexole 2HCl Monohydrate]	-0.88
CN[C@H]1CC[C@@H](c2ccc(Cl)c(Cl)c2)c2ccccc21 [Sertraline HCl]	-0.4
CCCCCCCCc1ccc(CCC(N)(CO)CO)cc1 [Fingolimod]	-1.31
COc1cc(/C=C/C(=O)N2CCN(CC(=O)N3CCCC3)CC2)cc(OC)c1OC [Cinepazide maleate]	-0.05
COc1ccc2cc([C@H](C)C(=O)O)ccc2c1 [Naproxen]	-1.97
O=C1CN(/N=C/c2ccc(-c3ccc([N+](=O)[O-])cc3)o2)C(=O)N1 [Dantrolene sodium]	-2.36
Cc1c(OCC(F)(F)F)ccnc1C[S@@+]([O-])c1nc2ccccc2[nH]1 [Dexlansoprazole]	-0.66
Clc1ccc(C(Cn2ccnc2)OCc2ccsc2Cl)c(Cl)c1 (stereo not given) [Tioconazole]	3.39
C[N+](C)(C)CCOC(=O)CCC(=O)OCC[N+](C)(C)C [Succinylcholine Chloride Dihydrate]	-0.03
OC(CCCN1CCCCC1)(c1ccccc1)c1ccccc1 [Diphenidol HCl]	0.78
CCOC(=O)C1=C[C@@H](OC(CC)CC)[C@H](NC(C)=O)[C@@H](N)C1 [Oseltamivir Phosphate]	-1.09
O=C1C(N(CO)C(=O)NCO)N(CO)C(=O)N1CO (stereo not given) [Diazolidinyl urea]	-0.76

Structure (SMILES)	z-score of subpopulation abundance
C[C@]12CC[C@@H]3c4ccc(O)cc4CC[C@H]3[C@@H]1CC[C@@H]2O [Estradiol]	-0.92
CCC[C@@H]1C[C@@H](C(=O)N[C@@H]([C@H]2O[C@H](SC)[C@H](O)[C@@H](O)[C@H]2O)[C@H](C)Cl)N(C)C1 [Clindamycin HCl]	-0.28
COc1nc2ccc(Br)cc2cc1[C@@H](c1ccccc1)[C@@](O)(CCN(C)C)c1cccc2ccccc12 [Bedaquiline fumarate]	1.74
CCN(CC)CCOc1ccc(C(=C(Cl)c2ccccc2)c2ccccc2)cc1 [Clomifene citrate]	1.42
CCN1CCCC1CNC(=O)c1cc(S(=O)(=O)CC)c(N)cc1OC (stereo not given) [Amisulpride]	-0.03
CCc1cc(C(N)=S)ccn1 [Ethionamide]	-0.25
CCCCCOc1ccc(-c2cc(-c3ccc(C(=O)N[C@H]4C[C@@H](O)[C@@H](O)NC(=O)[C@@H]5[C@@H](O)[C@@H](C)CN5C(=O)[C@H]([C@H](O)CC(N)=O)NC(=O)[C@H]([C@H](O)[C@@H](O)c5ccc(O)c(OS(=O)(=O)O)c5)NC(=O)[C@@H]5C[C@@H](O)CN5C(=O)[C@H]([C@@H](C)O)NC4=O)cc3)no2)cc1 [Micafungin Sodium]	13.9
CCC1(C)CC(=O)NC1=O (stereo not given) [Ethosuximide]	-0.44
CC(C)(C)CC(C)(C)c1ccc(OCCOCC[N+](C)(C)Cc2ccccc2)cc1 [Benzethonium Chloride]	-0.76
CN[C@@H]1[C@@H](O)[C@@H](O[C@@H]2[C@@H](O)[C@H](O[C@H]3OC(CN)=CC[C@H]3N)[C@@H](N)C[C@H]2N)OC[C@]1(C)O [Sisomicin sulfate]	0.52
C[N+]1(C)[C@@H]2CC[C@H]1C[C@@H](OC(=O)C(O)c1ccccc1)C2 (stereo not given in full) [Homatropine Methylbromide]	0.4
O=C(O)CCC(=O)c1ccc(-c2ccccc2)cc1 [Fenbufen]	0.23
COc1ccc(C[C@H](N)C(=O)N[C@H]2[C@@H](O)[C@H](n3cnc4c(N(C)C)ncnc43)O[C@@H]2CO)cc1 [Puromycin 2HCl]	0.39
CN1CCCN=C1/C=C/c1cccc(O)c1 [Oxantel Pamoate]	-1.13
CO[C@@]1(NC(=O)C(C(=O)O)c2ccc(O)cc2)C(=O)N2C(C(=O)O)=C(CSc3nnnn3C)CO[C@@H]21 (stereo not given in full) [Latamoxef sodium]	-0.43
COc1ccc2cc3[n+](cc2c1OC)CCc1cc2c(cc1-3)OCO2 [Berberine chloride]	-0.38
Cc1ccc(Cl)c(Nc2ccccc2C(=O)O)c1Cl [Meclofenamate Sodium]	-0.63
CC(C(O)c1ccc(O)cc1)N1CCC(Cc2ccccc2)CC1 (stereo not given) [Ifenprodil Tartrate]	-1.27
O=C1CCc2ccc(OCCCCN3CCN(c4cccc(Cl)c4Cl)CC3)cc2N1 [Aripiprazole]	0.36
O=C1c2cccc3c2[C@H](CCC3)CN1[C@@H]1CN2CCC1CC2 [Palonosetron]	0.12
